These results are taken from ChEMBL document CHEMBL4513149, “CO-ADD screening of MMV (CH) - MMV compounds” (2021).

Results with a measured potency or affinity are listed apart.

Assay [1] relates to Staphylococcus aureus. The note with it: Concentration 20 uM; ASSAY_TEST Inhibition of Bacterial Growth; detection method Absorption (OD600); MEDIA CAMHB; plate type 384well; NBS; CORNING #3640; time 18 hr.
For assay [2], the system named is Escherichia coli. Particulars: Concentration 20 uM; ASSAY_TEST Inhibition of Bacterial Growth; detection method Absorption (OD600); MEDIA CAMHB; plate type 384well; NBS; CORNING #3640; time 18 hr.

For `O=C(c1ccc(F)cc1)N(CCNc1ccccc1)c1ccccc1`, the Inhibition in assay [1] was 14.62%; in assay [2], 8.4%.
With `Cc1ccc(S(=O)(=O)Nc2ccc(CN3CCN(C(=O)c4cccc(C#N)c4)CC3)cc2)cc1`, the Inhibition stood at 8.99% in assay [1] and 3.52% in assay [2].
The like results for `CNC(=O)c1cc(S(=O)(=O)N2CCN(c3ccccn3)CC2)cs1` were, in that order, 7.99% and -1.66%.
The corresponding values for `Cc1ncc(-c2ccnc(Nc3ccc(S(C)(=O)=O)cc3)n2)n1C(C)C` [AZD-5438] are 28.03% and 5.82%.
For `COc1ccc(-c2cnc3ccc(NCc4ccc(S(N)(=O)=O)cc4)nn23)cn1`, the figures for the Inhibition in assay [1] and in assay [2] were 19.01% and 10.16%, respectively.
The corresponding values for `CCNC(=O)C(C)Nc1nc(-c2cccnc2)nc2sc(C)c(C)c12` (configuration not stated) are 4.74% and 10.74%.
As for `CC1CCCCN1C(=O)NCCc1coc(-c2ccc(F)cc2)n1` (configuration not stated), the values for the Inhibition in assay [1] and in assay [2] were 23.75% and 7.62%, respectively.
The corresponding values for `Clc1ccc(Cl)c(CO[C@H]2CCCC[C@@H]2n2ccnc2)c1` are 22.53% and 7.4%.
The like results for `O=C(NCc1ccco1)N1CCN(Cc2ccc(Cl)s2)CC1` were, in that order, 6.8% and -3.38%.
The corresponding values for `CC(C)(C(=O)Nc1ccc(F)cc1)n1cc(-c2ccccc2F)cn1` are 21.36% and 9.99%.
As for `O=C(Nc1ccnc(-c2cccnc2)n1)c1cc(C(F)(F)F)cc(C(F)(F)F)c1`, the Inhibition came to 15.63% in assay [1] and 6.19% in assay [2].
The like results for `CC(C)=CCC/C(C)=C\CNCCNC1C2CC3CC(C2)CC1C3` (configuration not stated) were, in that order, 37.58% and 10.47%.
The like results for `O=C(C(Cc1c[nH]c2ccccc12)NS(=O)(=O)c1ccc(Cl)cc1)N1CCCCC1` (configuration not stated) were, in that order, 2.32% and 4.17%.
The like results for `CCC(Sc1nc2ccccc2o1)C(=O)Nc1nccs1` (configuration not stated) were, in that order, 18.2% and 11.9%.
As for `C[C@]1(O)C[C@@H](c2nc(-c3ccc4ccc(-c5ccccc5)nc4c3)c3c(N)nccn32)C1` [LINSITINIB], the values for the Inhibition in assay [1] and in assay [2] were 13.39% and 6.95%, respectively.
The like results for `O=C(NCc1cc(Cl)cc(Cl)c1)c1c(C(F)(F)F)nc2ccccn12` were, in that order, 22.39% and 10.43%.
The like results for `Cc1noc(C)c1C(=O)N1CCCC(c2[nH]c3c(C)cccc3c2-c2ccncc2)C1` (configuration not stated) were, in that order, 19.72% and 12.41%.
For the compound `CN1CCN(c2nccc3nc(-c4ccc(F)c(F)c4)[nH]c23)CC1`, the figures for the Inhibition in assay [1] and in assay [2] were 17.33% and 8.63%, respectively.
The corresponding values for `Cc1ccc(-c2cc(C(=O)Nc3cccnc3)c3cc(Br)ccc3n2)cc1` are 16.17% and 9.4%.
The like results for `Cc1cc(C)c2cc(C(=O)NC3CCCCCCC3)[nH]c2c1` were, in that order, 16.44% and 7.15%.
The corresponding values for `Cc1cc(NC(=O)c2ccc(S(=O)(=O)N(Cc3ccccc3)C(C)C)cc2)no1` are 10.98% and 6.09%.
Take `O=C(Nc1ccc(F)c(-c2nc3cc(-c4ccccc4)cnc3[nH]2)c1)N1CCCC1`: the Inhibition in assay [1] is 13.16%; in assay [2], -0.3%.
For the compound `Cc1ccc(NC(=O)CC2COc3ccccc3O2)cc1Cl` (configuration not stated), the Inhibition is reported as 15.28% in assay [1] and 6.03% in assay [2].
The like results for `CC(C(=O)N1CCCC1)N1CCN(S(=O)(=O)c2ccc(C(C)(C)C)cc2)CC1` (configuration not stated) were, in that order, 8.1% and -2.16%.
The corresponding values for `O=C1[C@@H](Oc2ccccc2)[C@@H](c2ccc(Cl)cc2)N1CCn1cnc2c(NCc3ccccc3)ncnc21` are -4.13% and 1.08%.
As to `CCc1ccc(C(NCc2nc(N)nc(N(C)C)n2)C(C)C)cc1` (configuration not stated), the values for the Inhibition in assay [1] and in assay [2] were 6.21% and 7.08%, respectively.
The like results for `O=C(NC1CC1)c1ccc(CSCc2ccccc2Cl)o1` were, in that order, 11.19% and -1.44%.
The like results for `COc1ccc(N(CCc2cccc(C)n2)C(C)=O)cc1` were, in that order, 18.62% and 6.06%.
The like results for `Cc1nc(-c2cccc(NCc3ccccc3)c2)[nH]c1C` were, in that order, 19.75% and 6.38%.
For `CCN(CC)S(=O)(=O)c1ccc(Cl)c(C(=O)Nc2ccc3nc(C)sc3c2)c1`, the Inhibition stood at 2.16% in assay [1] and 0.28% in assay [2].
On to `Cc1cc(Nc2ccc(C(F)(F)F)cc2)n2ccnc2n1`, for which the Inhibition in assay [1] is reported as 20.89%; in assay [2] it was 9.89%.
Regarding `Nc1nccc2ccc(Oc3ccncc3)cc12`, the Inhibition in assay [1] came to 12.81%; in assay [2], 7.44%.
The corresponding values for `Clc1ccc(-n2cc(COc3ccnc4ccccc34)nn2)cc1` are 21.12% and 8.78%.
The corresponding values for `O=C(Nc1nc(-c2ccccn2)cs1)c1cncn1-c1ccccc1` are 8.38% and 5.73%.
The like results for `CC1=Nc2ccc(Cl)cc2C(c2ccccc2)N1CCNC(=O)CN(C)C` (configuration not stated) were, in that order, 20.65% and 6.95%.
As for `COc1ccc(-c2nnc3ccc(-c4cccc(C(C)C)c4)cn23)cc1OC`, the Inhibition is listed as 5.54% in assay [1] and 12.18% in assay [2].
The corresponding values for `COc1ccc(S(=O)(=O)Nc2ccc(CN3CCN(C(=O)c4cccc(C#N)c4)CC3)cc2)cc1` are 1.42% and -0.19%.
The like results for `CCc1nc2ccc(C(=O)NCc3ccc4c(c3)OCO4)cn2c1N(C)Cc1cccs1` were, in that order, 4.69% and -1.74%.
The corresponding values for `CNC(=O)C1Cc2c([nH]c3cc(Cl)ccc23)C2(CCN(CCc3ccccc3)CC2)N1` (configuration not stated) are 24.47% and 9.53%.
On to `c1ccc2c(c1)CN(CC1CC1)CC1(CCN(Cc3c[nH]c4cnccc34)CC1)O2`, for which the results for the Inhibition in assay [1] and in assay [2] were 14.8% and 1.67%, respectively.
The corresponding values for `COc1ccc(C2=NN(C3CCCCCC3)C(=O)[C@@H]3CC=CC[C@H]23)cc1OCCCCOc1ccc(-c2nnn[nH]2)cc1` are 53.58% and 1.88%.
The like results for `O=C1N(Cc2cc3ccccc3s2)CC2CN(Cc3ccccc3)CCN12` (configuration not stated) were, in that order, 3.35% and -5.97%.
The corresponding values for `CCCCN(CCCC)c1c(C#N)cc(S(=O)(=O)Nc2ccccc2)cc1C#N` are 3.78% and -2.29%.
Regarding `CCCCOC(=O)Nc1cc2nc(C3CCCCC3)[nH]c2cc1N1CCCC1`, the Inhibition in assay [1] is listed as 9.54%; in assay [2], -0.47%.
The corresponding values for `Nc1ncc(Br)cc1-c1nc2cc(Cl)cnc2[nH]1` are 26.53% and 12.85%.
The corresponding values for `COc1ccccc1C(C)NCC(=O)Nc1cc(C(F)(F)F)ccc1Cl` (configuration not stated) are 10.99% and 8.42%.
The corresponding values for `Clc1ccc(CN2CCN(C3=NCCN3)CC2)cc1Cl` are 14.27% and 4.2%.
As to `CCN(CC)CCCN1CCN(C(=O)c2cccc(-c3noc(C(F)(F)F)n3)c2)CC1`, the figures for the Inhibition in assay [1] and in assay [2] were -0.71% and -1.62%, respectively.
The like results for `CC(C)(C)OC(=O)N1CCC(Cn2nc(-c3cnc4ccccc4c3)c3c(N)ncnc32)CC1` were, in that order, 18.54% and 10.38%.
The like results for `Cc1cc(O)nc(-n2nc(C)cc2C)n1` were, in that order, 9.17% and 6.91%.
The corresponding values for `O=[N+]([O-])c1cn2c(n1)OC[C@@H](OCc1ccc(OC(F)(F)F)cc1)C2` [PRETOMANID] are 14.36% and 4.79%.
As to `Cc1cc(C(=O)Nc2ccc(-c3ccccc3)cc2)no1`, the Inhibition is given as 16.2% in assay [1] and 12.13% in assay [2].
The like results for `N#Cc1ccc(-c2ccc(OCC(N)=O)cc2)cc1` were, in that order, 6.41% and -3.93%.
For `NC(=O)c1cc(-c2ccsc2)ccc1OCCOc1ccccc1`, the Inhibition in assay [1] is listed as 14.87%; in assay [2], 5.41%.
In the case of `CC(=O)N1CCc2cc3nc(C)cc(C)c3cc21`, the figures for the Inhibition in assay [1] and in assay [2] were 14.4% and 5.79%, respectively.
The corresponding values for `FC(F)(F)c1cc(NCCc2ccccc2)nc(-c2ccccn2)n1` are -9.89% and -6.09%.
For `Cc1c[nH]c(CCNC(=O)c2cc(-c3ccc(Cl)cc3)cs2)n1`, the figures for the Inhibition in assay [1] and in assay [2] were 25.33% and 10.78%, respectively.
The like results for `O=C(NCCN1CCCC1)c1cc(NCCCCN2CCC(F)(F)CC2)nc2ccc(Cl)cc12` were, in that order, 22.5% and 8.02%.
The like results for `Cl.O=C(Nc1ccc(N2CCNCC2)nc1)c1oc(-c2ccccc2)nc1C(F)(F)F` were, in that order, 15.48% and 0.64%.
The corresponding values for `Cc1cc(Cl)c(S(=O)(=O)N2CCCC2)cc1OCC(=O)NC1CCCCC1` are 7.56% and 0.73%.
For `CN(C)c1cc(NC(=O)Nc2ccccc2)c2ccccc2n1`, the Inhibition in assay [1] turned out to be 12.79%; in assay [2] it was 6.08%.
The corresponding values for `CCCS(=O)(=O)N1CCC(CO)(Cc2ccccc2C(F)(F)F)CC1` are 8.25% and -1.16%.
The like results for `COc1cccc(CC(=O)N2CCC(n3c(C)nc4ccc(F)cc43)CC2)c1` were, in that order, 21.64% and 9.91%.
Turning to `CN1CCCC1CCO[C@](C)(c1ccccc1)c1ccc(Cl)cc1.O=C(O)/C=C/C(=O)O` (some centres not stated), the Inhibition in assay [1] was 18.42%; in assay [2], 10.75%.
For `Clc1ccc(CCNc2cc(-c3ccccc3)nc3ncnn23)cc1`, the values for the Inhibition in assay [1] and in assay [2] were 16.06% and 4.96%, respectively.
`Cc1cccc(NC(=O)c2cc(S(=O)(=O)N(C)c3ccc(F)cc3)ccc2Cl)n1`: the Inhibition in assay [1] turned out to be 12.32%; in assay [2], 7.88%.
The corresponding values for `Cc1cc(C)n2nc(C(=O)Nc3cc(C(F)(F)F)ccc3N3CCOCC3)nc2n1` are 13.59% and 10.47%.
The corresponding values for `c1ccc(Oc2ccc(-c3cc(CN4CCOCC4)[nH]n3)cc2)cc1` are 15.12% and 2.47%.
With `O=C(NC1=NCCS1)c1sc2cc(F)ccc2c1Cl`, the Inhibition in assay [1] is given as 2.69%; in assay [2], -4.46%.
The like results for `Nc1ncc(-c2cn[nH]c2)cc1-c1nc2cc(Cl)cnc2[nH]1` were, in that order, -0.61% and 5.12%.
As for `Nc1ccc(C(=O)Nc2ccc(-c3nc4ccccc4o3)cc2)cc1`, the results for the Inhibition in assay [1] and in assay [2] were 11.63% and 11.29%, respectively.
The like results for `CNc1cc(C)nc(C2CN(C(=O)c3n[nH]c4ccccc34)CCO2)c1` (configuration not stated) were, in that order, 17.74% and 10.11%.
The like results for `COc1ccc(-c2onc(C(F)(F)F)c2-c2ccc(Cl)cc2)c(O)c1` were, in that order, 22.97% and 5.79%.
The corresponding values for `CCc1nc2ccccc2n1CC(O)COc1cc(C)ccc1Cl` (configuration not stated) are 11.53% and 4.16%.
Regarding `OC[C@H]1O[C@@H](n2c3ccc(Cl)cc3c3c(-c4cc5ccccc5o4)ncnc32)C(O)[C@H]1O` (some centres not stated), the Inhibition turned out to be 9.2% in assay [1] and 8.79% in assay [2].
The like results for `c1ccc(-c2[nH]c3ccccc3c2C(c2ccccn2)N2CCCC2)cc1` (configuration not stated) were, in that order, 7% and 3.92%.
